Experimental data from PubChem BioAssay AID1159580 (chemical genetic matrix, 2015).
Screen size: about 5,500 compounds; about 2,000 (36%) were called active. Not shown: some 18% with an inconclusive outcome. No stated cut-off is given here; in the data, active means normalized growth mostly below about 0.91 (no sharp cut-off); inconclusive means no clear call, values can overlap the other calls; inactive means mostly above about 0.92. Some of the results follow.

Test: chemical genetic growth profiling, strain panel (AID 1159580);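 further: tested at 20 µM; growth read once vehicle control cultures reached saturation at 30 °C; 1 = growth at the plate median or of vehicle wells; lower values mean less growth of the strain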
Conditions: S. cerevisiae deletion strains, growth OD

Measured: normalized growth

CC(C)c1cccc(C(C)C)c1O
inactive: locus YAL013W, strain DEP1, hits give low values 1.01 | locus YAL021C, strain ccr4, hits give low values 1 | locus YAL026C, strain drs2, hits give low values 0.993 | locus YAL030W, strain snc1, hits give low values 0.985 | locus YAL040C, strain CLN3, hits give low values 0.998 | locus YBL061C, strain skt5, hits give low values 0.983 | locus YBR009C, strain hhf1, hits give low values 0.966 | locus YBR023C, strain chs3, hits give low values 0.977 | locus YBR171W, strain sec66, hits give low values 0.987 | locus YBR231C, strain swc5, hits give low values 0.997 | locus YBR279W, strain paf1, hits give low values 0.992 | locus YCL011C, strain gbp2, hits give low values 0.991 | locus YCL016C, strain dcc1, hits give low values 0.976 | locus YCL061C, strain MRC1 (second series), hits give low values 0.988 | locus YCL061C, strain MRC1, hits give low values 0.991 | locus YCL069W, strain vba3, hits give low values 0.992 | locus YCR088W, strain abp1, hits give low values 0.996 | locus YDL005C, strain med2, hits give low values 0.984 | locus YDL040C, strain nat1, hits give low values 0.976 | locus YDR001C, strain nth1, hits give low values 0.994 | locus YDR069C, strain doa4, hits give low values 0.981 | locus YDR137W, strain rgp1, hits give low values 0.966 | locus YDR150W, strain NUM1, hits give low values 0.993 | locus YDR159W, strain sac3, hits give low values 0.982 | locus YDR195W, strain ref2 0.951 | locus YDR297W, strain sur2, hits give low values 0.988 | locus YDR334W, strain swr1, hits give low values 0.988 | locus YDR335W, strain msn5, hits give low values 0.993 | locus YDR363W, strain ESC2, hits give low values 0.973 | locus YDR392W, strain spt3, hits give low values 0.869 | locus YEL003W, strain gim4, hits give low values 0.99 | locus YEL037C, strain rad23, hits give low values 0.986 | locus YEL061C, strain CIN8 (second series), hits give low values 0.986 | locus YER002W, strain NOP16, hits give low values 0.986 | locus YER015W, strain faa2, hits give low values 0.983 | locus YER016W, strain bim1, hits give low values 0.979 | locus YER111C, strain swi4, hits give low values 0.973 | locus YER155C, strain BEM2 (second series), hits give low values 0.996 | locus YFR010W, strain ubp6, hits give low values 0.978 | locus YGL167C, strain pmr1, hits give low values 0.972 | locus YGL173C, strain kem1, hits give low values 0.98 | locus YGL227W, strain vid30, hits give low values 0.988 | locus YGL240W, strain doc1, hits give low values 0.983 | locus YGL253W, strain hxk2, hits give low values 0.997 | locus YGR078C, strain PAC10, hits give low values 1 | locus YHR013C, strain ard1, hits give low values 1.03 | locus YHR027C, strain rpn1, hits give low values 0.99 | locus YHR030C, strain SLT2, hits give low values 0.94 | locus YHR079C, strain IRE1, hits give low values 0.954 | locus YHR142W, strain chs7, hits give low values 1.01 | locus YJL092W, strain hpr5, hits give low values 0.992 | locus YJL095W, strain BCK1 (second series), hits give low values 0.993 | locus YJL095W, strain BCK1, hits give low values 0.992 | locus YJL115W, strain asf1, hits give low values 0.983 | locus YJL129C, strain trk1, hits give low values 0.992 | locus YJL154C, strain vps35, hits give low values 0.99 | locus YJL164C, strain tpk1, hits give low values 0.979 | locus YJL166W, strain qcr8, hits give low values 0.986 | locus YJL187C, strain SWE1, hits give low values 0.994 | locus YJR066W, strain TOR1, hits give low values 0.935 | locus YJR075W, strain HOC1, hits give low values 1 | locus YKL160W, strain elf1, hits give low values 1 | locus YKR026C, strain gcn3, hits give low values 0.953 | locus YKR091W, strain srl3, hits give low values 0.984 | locus YLL001W, strain dnm1, hits give low values 0.988 | locus YLL026W, hits give low values 0.988 | locus YLL041C, strain sdh2, hits give low values 0.996 | locus YLR027C, strain aat2, hits give low values 0.993 | locus YLR113W, strain HOG1, hits give low values 0.996 | locus YLR221C, strain rsa3, hits give low values 1.01 | locus YLR258W, strain gsy2, hits give low values 0.991 | locus YLR262C, strain YPT6 (second series), hits give low values 0.97 | locus YLR320W, strain mms22, hits give low values 0.935 | locus YLR342W, strain FKS1, hits give low values 0.986 | locus YLR357W, strain rsc2, hits give low values 0.939 | locus YLR370C, strain arc18, hits give low values 0.996 | locus YLR384C, strain iki3, hits give low values 0.971 | locus YML120C, strain ndi1, hits give low values 0.98 | locus YMR058W, strain fet3, hits give low values 0.996 | locus YMR125W, strain sto1, hits give low values 0.988 | locus YMR129W, hits give low values 1 | locus YMR205C, strain PFK2, hits give low values 0.941 | locus YMR231W, strain pep5, hits give low values 0.992 | locus YMR263W, strain SAP30, hits give low values 1 | locus YMR307W, strain GAS1, hits give low values 1 | locus YNL071W, strain lat1, hits give low values 0.996 | locus YNL153C, strain GIM3, hits give low values 1.01 | locus YNL175C, strain NOP13, hits give low values 1.03 | locus YNL183C, strain NPR1, hits give low values 0.942 | locus YNL197C, strain WHI3, hits give low values 1 | locus YNL209W, strain ssb2, hits give low values 0.992 | locus YNL224C, strain SQS1, hits give low values 1.02 | locus YNL248C, strain rpa49, hits give low values 1.01 | locus YNL322C, strain KRE1 (second series), hits give low values 0.981 | locus YNL322C, strain KRE1, hits give low values 1.01 | locus YNR049C, strain mso1, hits give low values 0.983 | locus YOR001W, strain rrp6, hits give low values 0.997 | locus YOR070C, strain gyp1, hits give low values 0.99 | locus YOR080W, strain dia2, hits give low values 0.984 | locus YOR083W, strain WHI5 (second series), hits give low values 1.02 | locus YOR083W, strain WHI5, hits give low values 1.01 | locus YOR106W, strain vam3, hits give low values 0.991 | locus YOR231W, strain MKK1, hits give low values 0.914 | locus YOR265W, strain rbl2, hits give low values 0.991 | locus YOR270C, strain vph1, hits give low values 0.993 | locus YOR290C, strain snf2, hits give low values 0.918 | locus YPL051W, strain arl3, hits give low values 1 | locus YPL055C, strain LGE1, hits give low values 0.999 | locus YPL078C, strain atp4, hits give low values 0.994 | locus YPL106C, strain sse1, hits give low values 0.951 | locus YPL240C, strain hsp82, hits give low values 1.01 | locus YPL241C, strain CIN2, hits give low values 1.01 | locus YPL256C, strain CLN2, hits give low values 0.929
